In PubChem BioAssay AID2732 (Emory University Molecular Libraries Screening Center, 2010) one finds inhibition data, which are given here for 96 compounds.

Hit rate of the full screen: of about 220,000 compounds, about 8,200 (3.7%) were called active. The full list was thinned out, with actives kept by preference. Unmarked numbers belong to inactive results.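 How the source made its calls: active means compounds that reduced the stress-induced luciferase reporter signal by more than about 70% of percent inhibition (limit read from the data); inactive means the rest.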

The assay can be described thus: inhibitors of CHOP promoter induction, primary screen, cell-based, unfolded protein response, luciferase reporter (AID 2732).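 Further: 0% = tunicamycin plus vehicle and 100% = wells without tunicamycin.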 Conditions: CHO-K1 CHOP-promoter luciferase, tunicamycin-induced, 15-18 h; at 10 µM; active compounds read high. In general terms: Reporter assays use an easily measured gene product as a stand-in for the process of interest.
Turning to `CC(C)Cn1c(CN(Cc2ccccc2)Cc2ccccc2)nc2c1c(=O)n(C)c(=O)n2C`, the inhibition (as a rule, the relative decrease from the control value, in per cent) is 95% (active).

Consider `Clc1cccc(N=C2NN=C(c3ccc4c(c3)OCCO4)CS2)c1`, for which the inhibition was 10.5%.

As for `CC(C)(C)NC(=O)Cn1nnc(-c2ccccc2Cl)n1`, the inhibition is 2.55%.

`CCOC(=O)C1=C(C)NC(=S)NC1c1cccs1` (stereo unspecified): the inhibition was 0.7%.

For the compound `CN(C(=O)CCn1c(=S)oc2ccccc21)C1CCCCC1`, the inhibition was 4.79%.

As to `CC(C)(C)c1nnc(NC(=O)C2c3ccccc3Oc3ccccc32)s1`, the inhibition was 45.8%.

Consider `Cc1ccc(/C=N/NC(=O)CSc2ccccn2)o1`, for which the inhibition was -0.26%.

As for `Cc1nc(CNS(=O)(=O)c2cc([N+](=O)[O-])ccc2C)cs1`, the inhibition was 24.2%.

In the case of `COC(=O)c1c(C)[nH]c(C(=O)/C=C/c2ccc(Cl)cc2)c1C`, the inhibition is 85% (active).

With `CCCc1nc2c(c(=O)c3ccccc3n2C)c(=O)n1-c1cc(C)cc(C)c1`, the inhibition is -14.6%.

For `CCC1=C/C(=C\c2ccc3c(c2)OCO3)C(=O)S1`, the inhibition was 47.3%.

For the compound `Cc1ccsc1C(=O)OCC(=O)c1cc2ccccc2o1`, the inhibition was 67.4%.

In the case of `Cc1ccc(OS(=O)(=O)c2ccc(-c3csc(C)n3)s2)c(C)c1`, the inhibition is 22.5%.

As for `O=C(NCc1cc(C(F)(F)F)cc(C(F)(F)F)c1)C1CC(c2cccc(F)c2)=NO1` (stereo unspecified), the inhibition is 20.1%.

In the case of `CCC(C)(C)c1ccc(OCC(=O)N(C)C)c(C(C)(C)CC)c1`, the inhibition is 85.7% (active).

In the case of `C/C(=N/NC(=O)CC(=O)N/N=C(\C)c1ccc([N+](=O)[O-])cc1)c1ccc([N+](=O)[O-])cc1`, the inhibition was -0.51%.

As to `C=CCn1c(C)cc(C2=NNC(=NCC)SC2)c1C`, the inhibition is 105% (active).

For `COc1ccc(C(=O)NCC(=O)N/N=C/c2ccc([N+](=O)[O-])o2)cc1OC`, the inhibition is -82.2%.

On to `Cc1ccc(Cc2cnc(NC(=O)/C(C#N)=C/c3ccc(-c4cccc([N+](=O)[O-])c4)o3)s2)cc1`, for which the inhibition was 93.4% (active).

Take `COc1cc(C(F)(F)F)nc2c(Br)c(C(C)(C)C)nn12`: the inhibition is 15%.

As to `CCOC(=O)c1cc(Sc2ccccc2N)cc(C(=O)OCC)n1`, the inhibition is 15.6%.

In the case of `CCC(=O)/C=C1\Sc2ccccc2N1CC`, the inhibition was 14.1%.

On to `Cc1csc(NC(=S)Nc2cccc(Cl)c2)n1`, for which the inhibition is -212%.

`CCOC(=O)c1c(NC(=O)CSc2nnc(Cc3csc(N)n3)n2C)sc(C)c1C`: the inhibition is 4.17%.

For `OC(CNCC1CCCO1)Cn1c2ccc(Br)cc2c2cc(Br)ccc21` (stereo unspecified), the inhibition is 108% (active).

For the compound `CCOC(=O)CN1CCC(c2ccccc2)CC1`, the inhibition is 8.89%.

With `COc1ccc(C2CC(c3ccccc3)=NN2C(=O)c2ccc(Cl)c([N+](=O)[O-])c2)cc1` (stereo unspecified), the inhibition was -21.3%.

Turning to `Cc1c(CCC(=O)O)c(=O)oc2cc3occ(-c4ccccc4)c3cc12`, the inhibition is 37.1%.

Consider `O=C(c1ccc(Cl)cc1)c1cnc(Nc2ccccc2)s1`, for which the inhibition is 70.1% (active).

As to `COC(=O)c1ccc(S(=O)(=O)N(CCO)Cc2ccccc2)n1C`, the inhibition is -4.99%.

Take `Oc1c(Br)cccc1/C=N/Nc1c(F)c(F)c(F)c(F)c1F`: the inhibition is 89.8% (active).

In the case of `N#C/C(=C/c1ccc(-c2ccccc2[N+](=O)[O-])o1)C(=O)NCCN1CCCCC1`, the inhibition was 22.9%.

Turning to `Cc1cc(=O)oc2cc(OCCC[n+]3ccccc3)ccc12`, the inhibition is 3.91%.

As to `Cc1ccc(C(=O)Nc2nc(N)n(-c3ccccc3)n2)cc1`, the inhibition is 12.8%.

Turning to `CCOc1ccc(NC(=O)CN2CCN(CC(=O)Nc3ccc(OC)cc3)CC2)cc1`, the inhibition is 34.6%.

In the case of `COCCNC(=O)CCCn1c(=O)c2ccccc2n(Cc2cccc([N+](=O)[O-])c2)c1=O`, the inhibition was -6.2%.

For `CC(C)CCN1NC2(CCC(C)CC2)NC1=S` (stereo unspecified), the inhibition is -10.5%.

As for `N/C(=N\S(=O)(=O)c1ccc(Cl)cc1)N1CCOCC1`, the inhibition is 13.5%.

Turning to `Cn1nc(C(F)(F)F)c(-c2ccc(F)cc2)c1NC(=O)CSCC(=O)O`, the inhibition was -1.35%.

For the compound `Cc1cc(NC(=O)OC(C)C)ccc1-c1ccc(NC(=O)OC(C)C)cc1C`, the inhibition was 25.1%.

Regarding `O=S(=O)(c1ccccc1)N1CN(Cc2ccc(F)cc2)c2nc3ccccc3nc21`, the inhibition was 3.85%.

Turning to `Cc1ccc(NC(=O)c2c(NC(=O)CCC(=O)O)sc3c2CCCCC3)cc1`, the inhibition was 5.76%.

Take `COc1ccc2nc(Nc3nc4ccc(NC(C)=O)cc4s3)sc2c1`: the inhibition is -58.2%.

Take `O=C(OCC(=O)c1cccs1)C1=COCCO1`: the inhibition is 17.6%.

For the compound `NS(=O)(=O)c1cccnc1Nc1cccc(Cl)c1`, the inhibition is 5.4%.

Consider `Clc1ccccc1CSc1nnc(-c2ccco2)c(-c2ccco2)n1`, for which the inhibition is 71.2% (active).

With `CC(C)=C1SC(N2CCN(c3ccc(C)c(Cl)c3)CC2)=NC1=O`, the inhibition is 23.3%.

For the compound `Cc1ccc(-c2cn3cc(C)ccc3n2)cc1`, the inhibition is 95.9% (active).

For the compound `S=c1[nH]nc(-c2ccco2)n1/N=C/c1ccccc1`, the inhibition is 13.8%.

For the compound `CCOc1ccc(/C(O)=C2\C(=O)C(=O)N(c3ccc(OC)cc3)C2c2ccccc2[N+](=O)[O-])cc1` (stereo unspecified), the inhibition is -9.44%.

Take `Cc1ccc(-n2nc(C)c(/C=N/NC(=O)c3cccs3)c2Cl)cc1`: the inhibition is 99.7% (active).

Turning to `COc1ccc(C(C(=O)NC(C)(C)C)N(C(=O)Cn2nnc3ccccc32)c2ccc(C(C)=O)cc2)cc1O` (stereo unspecified), the inhibition was -13.6%.

In the case of `Oc1ccc2ccccc2c1N=Nc1nccs1`, the inhibition is -57.9%.

On to `CCN(CC)CCn1cnc2c1c(=O)n(CCOC(=O)c1cc(OC)c(OC)c(OC)c1)c(=O)n2C`, for which the inhibition was -3.64%.

Regarding `O=C(Nc1ccc(S(=O)(=O)N2CCOCC2)cc1)c1ccc2ncsc2c1`, the inhibition was 2.87%.

As for `O=[N+]([O-])c1cccc(C2=NCCS2)c1`, the inhibition was 5.31%.

`CNc1nnc(-c2ccco2)s1`: the inhibition was 7.19%.

For the compound `Cc1nnc(SC(C(=O)c2ccccc2)c2ccccc2)[nH]c1=O` (stereo unspecified), the inhibition is -8.07%.

As for `Cc1ccc(OCC(=O)Nc2ccc(-c3nc4ncccc4o3)cc2)cc1`, the inhibition is -4.24%.

Turning to `NC(=O)C1=CN(C2OC(COP(=O)(O)OP(=O)(O)OC[C@H]3O[C@@H](n4cnc5c(N)ncnc54)C(OP(=O)(O)O)[C@H]3O)C(O)C2O)C=CC1` (stereo partly specified), the inhibition is -6.4%.

On to `CCOC(=O)C1=C(CN2CCc3ccccc32)NC(=O)NC1c1cccc([N+](=O)[O-])c1` (stereo unspecified), for which the inhibition was 60.9%.

Take `COc1ccc(C(=O)Nc2ncc3c(n2)-c2ccccc2CC3)cc1`: the inhibition is -1.8%.

For the compound `CCCCCC(=O)NC(=S)NNC(=O)c1ccc([N+](=O)[O-])cc1`, the inhibition is 26.4%.

`Cc1ccc(SCC(=O)Nc2ncc(C)s2)cc1`: the inhibition was 4.03%.

On to `C=CCSC(CC)(CC)C(N)=O`, for which the inhibition is 4.32%.

With `Cc1ccc(-c2csc(-c3c[nH]c4ccccc34)n2)cc1`, the inhibition was 98.1% (active).

On to `c1ccc(-c2ccnc3nc(-n4cccc4)nn23)cc1`, for which the inhibition was 7.91%.

In the case of `Oc1ccc(N=Cc2sc3ccccc3c2Cl)cc1`, the inhibition was 81.8% (active).

Regarding `CCN(CCNC(=O)C1=C(C)C(=O)OC12CCC(C)CC2)c1ccccc1` (stereo unspecified), the inhibition was 23.7%.

With `CC(Sc1nc2c([nH]c3ccccc32)c(=O)n1C)c1ccccc1` (stereo unspecified), the inhibition was 94.8% (active).

Take `COc1ccc(CCNC2=CC(=O)CC(C)(C)C2)cc1`: the inhibition was 6.34%.

`O=C(Nc1cccc([N+](=O)[O-])c1)Nc1ccc(Cl)cn1`: the inhibition is 2.82%.

Consider `COc1cc(/C=C2/C(=O)NN(c3ccc(F)cc3)C2=O)cc([N+](=O)[O-])c1O`, for which the inhibition was 0.68%.

Take `O=C(Nc1ccccc1)C1CC(=O)n2c(nc3ccccc32)N1` (stereo unspecified): the inhibition was 3.28%.

Regarding `O=C(COC(=O)c1ccc(S(=O)(=O)Nc2ccccc2)cc1)NCC1CCCO1` (stereo unspecified), the inhibition was 0.29%.

With `CC(C)(C)CN1C(=O)C(=O)NC[C@H]1Cc1cccc2ccccc12`, the inhibition was 16.9%.

For `CSc1nc(C)nc(C2CC2)c1C#N`, the inhibition was 15.9%.

With `CC(=O)N1CCN(CC(=O)Nc2ccc(SC(F)F)cc2)CC1`, the inhibition was 16.9%.

Consider `COC(=O)c1cc(Cl)c(NC(=O)c2ccco2)cc1OC`, for which the inhibition is -8.18%.

Regarding `O=C(c1cc(COc2c(F)cccc2F)on1)N1CCSCC1`, the inhibition is -22.2%.

Turning to `Cc1ccc2c(c1)C(c1ccccc1)N(C(=O)c1ccc(S(=O)(=O)N3CCOCC3)cc1)CC(=O)N2` (stereo unspecified), the inhibition is 18%.

In the case of `COc1cc(OC)c(OC)cc1/C=N/Nc1ncnc2c1[nH]c1ccc(C)cc12`, the inhibition was -33.8%.

Turning to `COc1ccccc1OCC(=O)O/N=C(\N)c1ccccn1`, the inhibition was -9.1%.

Take `CCCC(=O)Nc1ccc(C(=O)NCCCn2ccnc2)cc1`: the inhibition is 73.7% (active).

`COc1cc(CN(C)Cc2nc3cc(C(F)(F)F)ccc3c(=O)[nH]2)ccc1OC(F)F`: the inhibition was 34.5%.

For `Cc1noc(C)c1COC(=O)COc1ccc(-c2ccccc2)cc1`, the inhibition is 10.1%.

As for `Cc1cc(NC(=O)/C=C/C(=O)N(c2ccccc2C)C(C(=O)NC2CCCC2)c2ccc(F)cc2)no1` (stereo unspecified), the inhibition is 87.6% (active).

In the case of `CC(CC(=O)Nc1cc(C(F)(F)F)ccc1Cl)c1ccccc1` (stereo unspecified), the inhibition is 54.4%.

For the compound `Cc1ccccc1-c1n[nH]c(=S)n1C`, the inhibition is -13.1%.

As to `Cc1ccc2c(C)c(C(=O)N3CCC(N4CCC(C(=O)NC5CC5)CC4)CC3)oc2c1`, the inhibition was 25.5%.

In the case of `CC(NC(=S)Nc1ccccc1)C(c1cccs1)N1CCOCC1` (stereo unspecified), the inhibition is -3.16%.

Regarding `CCCCCCn1c(CN2CCCC(C)C2)nc2c1c(=O)n(C)c(=O)n2C` (stereo unspecified), the inhibition is 97.9% (active).

`Cc1ccc(N=C2NC(=O)/C(=C/C=C/c3ccco3)S2)cc1C`: the inhibition was 84.4% (active).

With `COC(=O)c1cc(S(=O)(=O)N2CCC(C(N)=O)CC2)oc1C`, the inhibition was 4.8%.

Consider `CC/C(=N\NC(=S)NC(C)C)c1ccc(OC(F)F)cc1`, for which the inhibition is 11.9%.

As to `CC1CCN(c2c(NCc3ccc(C(=O)NCc4ccccc4)cc3)c(=O)c2=O)CC1`, the inhibition is 1.88%.
